Compound activity from PubChem BioAssay.
In the library only some 19% were active in any assay of this set; here they are far more common.
HT1080-NT tox – kills 2HG-producing HT-1080-NT fibrosarcoma cells; HT-1080-NT fibrosarcoma viability, CellTiter-Glo ATP luminescence, 48 h; Potency, µM (top dose mostly 46.1 µM), inactives show at the top dose activity, negative = less viability, hits mostly cytotoxic; hit rate 1.6% among 360,000; AID 686970;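 also: NT is the 2HG producing partner of a matched IDH1 knockdown line; potency is read from the fitted curve at half-maximal effect; 0% = DMSO-treated cells and -100% = media-only wells without cells; nearly all actives have a fitted effect of over 55% in size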
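Fibrosarcoma NT cells, 750 per well in 5% FBS RPMI, were exposed to compound for 48 hours. Viability: CellTiter-Glo luminescence.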
TDP1 cell noCPT – qHTS for Inhibitors of human tyrosyl-DNA phosphodiesterase 1 (TDP1): qHTS in cells in absence of CPT | Potency, µM (series often up to 46.2 µM), without a hit: at the highest dose activity change, negative = growth inhibition, hits mostly inhibitors | DT40 Tdp1-/- hTDP1 cells, no CPT, ATP luminescence, 48 h | hit rate 15% among 420,000 | AID 686978, 2013; also: potency is read from the fitted curve at half-maximal effect; nearly all actives have a fitted effect of over 55% in size
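A cellular qHTS used chicken DT40 cells lacking endogenous Tdp1 but carrying stably transfected human TDP1. Compounds were applied without camptothecin, and cell growth kinetics were judged by ATP-dependent luminescence after ≥48 hr.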
TDP1 cell CPT – growth inhibition of DT40 Tdp1-/-;hTDP1 cells with camptothecin (screen for TDP1 inhibitors). chicken DT40 Tdp1-/-;hTDP1 cells + 20 nM CPT, ATP luminescence, 48 h. Potency, µM (top dose mostly 46.2 µM), inactives show top-dose activity change, negative = growth inhibition, most hits filed as inhibitors. hit rate 12% among 420,000; also: potency is read from the fitted curve at half-maximal effect; nearly all actives have a fitted effect of over 55% in size
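Chicken DT40 Tdp1-/- cells stably complemented with human TDP1 were seeded at 400 cells/well in medium containing 20 nM camptothecin, exposed to pin-transferred compounds, and grown at 37 °C for at least 48 hr. Viability was read as ATP luminescence.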
IL1B secr inh – blocks inflammasome-driven IL-1 beta release; hit rate 4.7% among 360,000; THP-1 LPS/ATP IL-1B secretion, AlphaLISA, 16 h; stronger effect = lower value; activity change, % at 57.5 µM; in the data active = activity change below about -50%; inconclusive = mostly about -30% to -49%
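THP-1 cells pretreated 1 hr with compounds (up to 57.5 uM final), then stimulated with LPS (250 ng/mL final) plus ATP (1.25 mM final); secreted IL-1B measured by AlphaLISA after 16 hr, decreased signal indicating inhibition.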
HT1080 IDH1KD tx – kills HT-1080 cells with IDH1 knockdown; Potency, µM (series often up to 46.1 µM), inactives show top-dose activity, negative = toxicity, hits mostly cytotoxic; AID 686971; HT-1080 IDH1 knockdown viability, ATP luminescence, 48 h; hit rate 2% among 360,000;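 also: potency is read from the fitted curve at half-maximal effect; 0% = DMSO wells and -100% = cell-free medium wells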
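IDH1KD HT-1080 cells, 750/well, RPMI + 5% FBS; compound pinned after 2 h settling; 48 h, 37 °C; CellTiter-Glo luminescence; % activity normalised to DMSO and no-cell wells; curves fitted, classed by r2 and efficacy.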
Active calls of the source: *; ? = inconclusive; nt = not tested or not shown. Unless noted, calls follow the shape of the dose curve; as a rule, active = well fitted curve in the direction sought with a large enough effect; inconclusive = small, poorly fitted or top-dose-only effect, or another doubt; inactive = no such curve, though single readings can be large; an effect the other way counts as inactive or inconclusive. Unless noted, % is scaled to controls: 0 for no effect and ±100 for the full control effect.

SMILES | HT1080-NT tox | TDP1 cell noCPT | TDP1 cell CPT | IL1B secr inh | HT1080 IDH1KD tx
O=C(c1oc2ccccc2c1CSCc1ccccc1)N1CCN(c2ncccn2)CC1 | 10.0% | ? | ? | -7.9 | -7.5%
COc1cc(OC)nc(Nc2nc(C(N)c3ccccc3Cl)cs2)n1 (centres undefined) | ? | 25.9µM* | ? | nt | ?
CCOc1ccc(N(C)S(=O)(=O)c2ccc(C)c(C(=O)NCc3ccccc3OC)c2)cc1 | -5.4% | ? | ? | -20.2 | -13.0%
NC(=O)CSc1nnc(-c2cc(-c3cccs3)nc3ccccc23)o1 | 0.1% | ? | -16.1% | 1.2 | -1.0%
O=C(OCc1ccc(Cl)cc1Cl)c1ccncc1 | 2.8% | -5.7% | -14.1% | 13.3 | 2.2%
O=C1C=C(c2cccc(Br)c2)C[C@@H](c2ccc3c(c2)OCO3)C1 | 0.6% | 23.1µM* | ? | -4.1 | -7.5%
C[C@H](CO)N1C[C@H](C)[C@@H](CN(C)S(C)(=O)=O)Oc2ccc(NC(=O)NC3CCCCC3)cc2C1=O | 9.6% | 7.3% | 11.5% | 5.2 | 8.8%
CC(C)c1ccc(NC(=O)CSC2=Nc3ccccc3C3=NC(CC(=O)NCc4ccc(F)cc4)C(=O)N23)cc1 (centres undefined) | nt | -11.3% | 0.7% | nt | nt
Cc1oc(-c2ccc(C(=O)Nc3ccc(F)cc3F)cc2)nc1COc1ccccc1 | nt | -28.3% | -28.3% | nt | nt
Cc1cc(C)cc(OCC(=O)Nc2ccc3c4c(cccc24)CC3)c1 | -1.0% | ? | ? | 18.1 | -4.6%
Cc1ccc(Cl)cc1N1CCN(S(=O)(=O)c2ccc3c(c2)CCCN3C(=O)C2CCC2)CC1 | nt | ? | -4.2% | nt | nt
CCCCn1c(=O)nc2n(-c3ccccc3)c3ccccc3cc-2c1=O | 12.7% | ? | ? | -9.9 | -6.1%
Cc1cccc(CS(=O)(=O)c2nnc([C@H](Cc3ccccc3)NC(=O)OC(C)(C)C)o2)c1 | 5.01µM* | 1.46µM* | 1.3µM* | ? | 2.82µM*
O=S1(=O)C=C[C@@H](COCc2ccccc2)N1Cc1ccc(Br)cc1 | -7.9% | ? | ? | -27.1 | -9.8%
Cc1ccc(S(=O)(=O)N2CCN(CC(=O)NC3CCCc4ccccc43)CC2)c(C)c1 (centres undefined) | -23.4% | ? | -26.8% | ? | -18.6%
CC(C)Cn1c(N)c(C(=O)NCC2CCCO2)c2nc3ccccc3nc21 (centres undefined) | ? | 25.9µM* | ? | -79.9* | ?
Cc1ccc(C)c(-n2nnc(-c3nc(-c4ccccc4C)no3)c2C)c1 | nt | 14.6µM* | 16.4µM* | nt | nt
COc1cccc(-c2ncc3ccccc3c2COC(=O)c2ccccc2C(=O)O)c1 | 5.5% | ? | -25.6% | 16.0 | 16.2%
O=C1NCCN1CCN1CCC(c2cn(-c3ccc(F)cc3)c3ccc(Cl)cc23)CC1 | nt | 2.66µM* | 2.99µM* | nt | nt
COCCCNc1c2c3c(cccc3[nH]c1=O)C(=O)c1ccccc1-2 | ? | 16.4µM* | 14.6µM* | 12.5 | ?
CCSc1ccc(-c2cc(NC=O)c3ncc(-c4cc(OC)c(OC)c(OC)c4)n3c2)cc1 | ? | ? | ? | 109.9 | -23.3%
Cc1ccc(CCNC(=O)c2cn(C)c3ccc(S(=O)(=O)N4CCC(C)CC4)cc3c2=O)cc1 | nt | ? | -1.1% | nt | nt
CCN(CC)CCn1c2ccccc2c2nc(C)sc21 | 4.9% | 2.8% | -4.0% | -10.0 | 6.0%
CC(=O)Oc1ccc(Cl)cc1CN(C(C)=O)C1CCCCC1 | -22.6% | ? | 23.1µM* | ? | -15.3%
Cc1ccc(-n2nc3c(N4CCC(C(=O)NCCc5ccccc5C)CC4)nnc(C)c3c2C)cc1 | -7.4% | 5.8µM* | 16.4µM* | -11.0 | -4.4%
COc1ccc(N2C(c3cc(OC)cc(OC)c3)=Cc3ccccc3C2CC(C)=O)cc1 (centres undefined) | -23.8% | 16.4µM* | ? | 31.9 | -28.4%
CCOc1ccc(N=C2C(=O)Nc3ccc(C)c(Br)c32)cc1 | -3.7% | ? | ? | 8.7 | 1.1%
Cc1cc(/C=C(\C#N)C(=O)NCc2cccs2)c(C)n1-c1ccc([N+](=O)[O-])cc1 | 0.8% | -4.6% | -23.7% | -2.2 | -7.8%
Cc1ccc(-c2csc(NC(=O)CCNC(=O)c3ccc(Cl)cc3)n2)cc1 | -7.2% | ? | ? | 7.3 | -0.7%
